ChEMBL document CHEMBL3988442, “University of Dundee, Small-Polar-MMV Screening Library” (2021)
Among all 48,000 compounds or so, about 13,000 (27%) showed an effect of 50% or more. Some of the results follow.

Test system: Wolbachia pipientis
Test: Anti-Wolbachia Cell-Based Screen
Format: functional
Parameters: scale not given: in the data most compounds retested in dose-response had high values
Details: 5 µM

SMILES | Percent Effect [%]
COCC(=O)N1C[C@H]2CC[C@@]3(N=C(c4ccccc4)NC3=O)[C@H]2C1 | -3.823
Cc1nccc(NCc2cncc3c2CCN(CC2CC2)C3)n1.Cl.Cl | 94.72
CC(C)CNC(=O)N1C[C@H]2CC[C@@]3(N=C(c4ccccc4)NC3=O)[C@H]2C1 | -1.799
CCC(=O)N1CCCC1c1csc(Nc2cnccn2)n1 (configuration not stated) | 122
CCc1nc(C2CCCN2CCc2cccs2)no1 (configuration not stated) | -1.558
Cc1[nH]c2ccccc2c1-c1ccnc(NCCN2CCCCC2)n1 | 107.1
O=S1(=O)NC2(CCCN(Cc3ccc(Cl)cc3)C2)COc2ccccc21 (configuration not stated) | 134.9
CCc1noc(C)c1C(=O)N1CCCN(Cc2csc(C)n2)CC1 | 18.09
NC(=O)C1(c2cnccn2)CCCN1Cc1ccncc1 (configuration not stated) | 100.7
CC(C)C(=O)NS(=O)(=O)c1ccc(C#N)cc1C(F)(F)F | 109
c1ccc(-c2nc(CCNCc3ccccn3)co2)cc1 | 85.74
CC(=O)N[C@@H]1CN(Cc2ccccc2-n2cccn2)C[C@H]1C(C)C | 1.725
CC(c1nc(-c2ccccc2)no1)N1CC(n2cccn2)C1 (configuration not stated) | -11.21
CC1CN(CC(=O)NCCc2ccncc2)Cc2ccccc2O1 (configuration not stated) | -8.36
CCN(C)Cc1cnc(S(=O)(=O)CC)n1CCOC | 2.274
CC(Nc1nc2c(cnn2C)c(=O)[nH]1)c1ccc(F)cc1 (configuration not stated) | -20.73
Cc1ccc(S(C)(=O)=O)cc1C(=O)NS(=O)(=O)c1cccs1 | 20
CC(C)CC1(C(=O)NCc2nncn2C2CC2)CCC1 | -7.53
O=C1OCCN1Cc1cccc(F)c1C(F)(F)F | -13.53
Cc1nc(C)n(CC2CCCCN2c2ccnc(-c3ccccc3)n2)n1 (configuration not stated) | -2.922
CC(C)C(Sc1nncn1C1CC1)C(=O)NCc1cccnc1 (configuration not stated) | 102
Cn1c(CN2CCOC[C@H]2c2nc(C(C)(C)C)co2)nc2ccccc21 | -2.257
COCC(O)CN(C)C(=O)NC1CCN(Cc2ccccn2)CC1 (configuration not stated) | 9.175
CC(=O)NCCOc1cccc(Br)c1 | 0.6269
CCNC(=O)NC(=O)CNc1cc(C(=O)OC)cc(C(F)(F)F)c1 | -3.63

SMILES | Percent Effect [%]
CN1CCN(C2COC3(CCN(CC4CC4)CC3)C2)CC1.O=C(O)C(F)(F)F.O=C(O)C(F)(F)F.O=C(O)C(F)(F)F (configuration not stated) | -10.32
Cc1n[nH]c(C2CN(Cc3nnc(C4CC4)n3C)CCO2)n1 (configuration not stated) | 1.096
Cn1cc(CN2CCC3(CCCN3S(C)(=O)=O)CC2)cn1 | 6.984
Nc1c(Cl)cnn1C1CCN(Cc2ccccc2)C1 (configuration not stated) | -6.784
CN(C)S(=O)(=O)c1cccc(CNc2cc(CO)ccc2Cl)c1 | -35.79
O=C(NC[C@]1(O)CN(Cc2ccccc2F)C[C@H]1O)c1cscn1 | 81.64
CN1CCC(c2cccc(C(=O)N(C)C)n2)CC1 | 118.3
CCc1noc(CNc2c(F)cccc2-n2cccn2)n1 | -15.19
CN1CC(Oc2ccc(Cl)cc2)=NC(SCC(=O)c2ccccc2)=N1 | 11.49
CCOC(=O)CCC(=O)N1CCC(Oc2ccc(C(F)(F)F)cn2)CC1 | 3.938
Cc1cnn(CC2CCCN2Cc2nnc(Cc3ccccc3)o2)c1 (configuration not stated) | 6.561
CC(C)c1noc(CCC(=O)NCC(c2ccco2)N2CCCC2)n1 (configuration not stated) | -11.99
COc1ccc(OC)c(-n2c(COC(C)C)n[nH]c2=O)c1 | -3.997
CN(Cc1cccnc1)[C@@H]1CN(c2ccccn2)[C@@H]2CCCO[C@H]12 | 82.23
Cc1ccc(CN2CC3(CCN(C(=O)c4cscn4)C3)C2)s1.O=C(O)C(F)(F)F | -3.969
O=C(O)c1cc(S(=O)(=O)Nc2cc(F)ccc2F)cc2c1OCCO2 | 0.9161
COc1cc(F)ccc1CC(=O)N1CC[C@H]2C(=O)NCCO[C@H]2C1 | -55.09
CC(C)(C)OC(=O)NC1CCCN(Cc2cccs2)C1 (configuration not stated) | 5.758
CNC(=O)CN1CC[C@H]2CN(C(=O)c3ccccc3C)C[C@H]2C1.O=C(O)C(F)(F)F | 117.7
Cc1ccccc1-c1cncc(C2CCN(Cc3cnn(C)c3)CC2)n1 | 99.14
Cn1c(C(F)(F)F)nn(CCNC(=O)CCc2ccccc2)c1=O | 8.562
CN(C)C(CNC(=O)OCC(F)(F)F)c1ccsc1 (configuration not stated) | 23.12
CCC(C)(CNC(=O)Nc1nncs1)N1CCOCC1 (configuration not stated) | -7.544
CCC(CC)NC(=O)c1cccnc1N1CCCC1c1ccccn1 (configuration not stated) | 119.8
O=S(=O)(NCC1(O)CCOCC1)c1c(F)cccc1F | -2.026

SMILES | Percent Effect [%]
CN(C)c1nc2c(c(N3CCC(O)CC3)n1)CN(CC(C)(C)C)CC2 | 3.405
Cc1nc(CNCc2ccc(N3CCC(CO)CC3)nc2)cs1 | -0.2455
CN(C)CCOCc1nnc2n1CCN(Cc1ccco1)C2.O=C(O)C(F)(F)F.O=C(O)C(F)(F)F | -14.14
CCn1cc(S(=O)(=O)NCC(c2ccccc2)N2CCOCC2)c(C)n1 (configuration not stated) | 72.63
COCCO[C@@H]1CCN(C(=O)c2ccc(C)o2)[C@@H]1Cc1cnn(C)c1 | -2.237
COc1cc(CNC(=O)Nc2nnc(C(C)C)s2)ccn1 | 139
c1ccc2sc(N3CCCC(Cn4cncn4)C3)nc2c1 (configuration not stated) | 2.326
CC(C)C[C@H](NC(=O)Cc1csc(-c2cccc(Cl)c2)n1)C(=O)O | 111.7
CCCN(c1ccccc1C(=O)O)S(=O)(=O)c1ccc2ccccc2c1 | -7.662
CN(C)C(CNC(=O)c1nc(N2CCOCC2)ncc1Cl)c1ccco1 (configuration not stated) | -7.125
CC(C)(C)C(=O)N1C[C@@H](F)[C@@H](OCc2nc3ccccc3o2)C1 | -2.26
O=C(O)C(F)(F)F.O=C1CC[C@]2(CC[C@@H](NC3CCOC3)CC2)N1Cc1ccccc1 (some centres not stated) | -11.81
c1cncc(OC2CCN(CCn3cc4ccccc4n3)CC2)c1 | 92.09
CN(C)C(=O)N1CC[C@@H](O)[C@@H]1Cc1cnn(C)c1 | 3.844
COC(=O)C(C)(C)NC(=O)C1CC(=O)N(C)C1 (configuration not stated) | -1.781
CN1CCCN(C[C@@H]2CN(C(=O)CCc3cn[nH]c3)C[C@@H]2CO)CC1 | 1.74
Cn1ncc2c(=O)[nH]c(CN(Cc3ccco3)C3CC3)nc21 | 87.32
Cn1nccc1C(=O)NCCN1CCC(O)(c2ccc(F)cc2)CC1 | 137.8
COCCn1c2c(ccc1=O)CCN(Cc1ccoc1)CC2 | 106.6
CC(C)NC(=O)[C@@H]1CC[C@@H]2[C@@H](CCN2Cc2ccc3ccccc3n2)O1.O=C(O)C(F)(F)F | -12.2
CC(=O)N1CCCC(c2nccnc2-c2ccc(CO)cc2)C1 (configuration not stated) | 179.5
Cc1c(C(=O)NCC2CCN(Cc3ccco3)C2)[nH]c2ccccc12 (configuration not stated) | 19.49
Cc1cc(NC(=O)NC(C)(C)c2nc(C)c(C)s2)no1 | 5.891
Cc1cc(C)nc(C2(C)CCCN2CCO)n1 (configuration not stated) | 123.6
CCn1c(C)nnc1CN(C)C1CCN(Cc2ccccn2)C1 (configuration not stated) | 15.92

SMILES | Percent Effect [%]
CCCN(C(=O)CCS(=O)(=O)Cc1ccccc1)c1cccc(C)c1 | -47.75
CN(Cc1ccncc1)Cc1nccn1Cc1ccccc1 | 10.06
CNC(=O)CN1CCOCC2(C1)CN(Cc1csnn1)CCO2 (configuration not stated) | -63.88
CCN1CCn2c(C)cnc2C12CCN(C(=O)NC)CC2.O=C(O)C(F)(F)F | 106.5
CCn1ncc2c1CCCC2NCc1csc(COC)n1 (configuration not stated) | 6.958
Cc1ccc2nc(CN(Cc3ccc(C)o3)C(C)C)cc(=O)n2c1 | -6.244
Cc1cccc(CN2C[C@@H](F)[C@@H](OCc3nc4ccccc4[nH]3)C2)n1 | -1.113
O=C(O)C(F)(F)F.c1csc(CNCC2COCc3c(-c4ccoc4)nnn3C2)n1 (configuration not stated) | 7.766
N#Cc1cnc(N2Cc3cnn(Cc4ccc(F)cc4)c3C2)nc1N | -0.8846
Cc1[nH]c(=O)[nH]c(=O)c1CN1CCCC(CCc2c(F)cccc2F)C1 (configuration not stated) | -22.77
O=C(Nc1nncs1)c1ccc(O)nc1 | -7.078
NC(=O)C1CCN(C(=O)c2cccc(CN3CCOCC3)c2)CC1 | -12.72
CCC(=O)N1CCC2(CCC(N3CCCC3)c3ccccc32)CC1.O=C(O)C(F)(F)F (configuration not stated) | 3.41
CCN(C(=O)C1=NN(c2ccccc2)C(=O)CN1)c1ccccc1 | 14.38
O=C(O)C(F)(F)F.O=S(=O)(C1CC1)N1Cc2[nH]nc(COCC3CC3)c2C1 | -8.849
Cc1nc2c(c(N3CCN(c4ncccc4C(N)=O)CC3)n1)CCNC2 | -20.98
COc1ncccc1CN1C[C@H]2C[C@@H](C(=O)NCC3CC3)N(C)[C@H]2C1.O=C(O)C(F)(F)F.O=C(O)C(F)(F)F.O=C(O)C(F)(F)F | 107.4
Cc1ccc(-c2cn[nH]c2C2CCCN(c3nccc(N)n3)C2)cc1 (configuration not stated) | 6.644
Cc1ccccc1-c1ncc(CNCc2csc(C(C)C)n2)s1 | -1.637
Cc1ccc(CN2CCC3(CCC3NC(=O)c3ccn(C)c3)CC2)s1.O=C(O)C(F)(F)F (configuration not stated) | 90.78
CN(C)C(=O)CC1CC2(CCN(c3ncccn3)CC2)c2ccccc21.O=C(O)C(F)(F)F (configuration not stated) | 8.977
Clc1ccc(C2NCCc3cc4c(cc32)OCCO4)cc1 (configuration not stated) | 60.9
